According to the OligoGym collection:

Each sequence was assayed against DNAJC13 (assay: pooled miR-30 sensor sort-seq; sequence = guide strand). Settings: shRNA.
Further: reference of the scale not given here.

Sequence	sensor-assay potency score (higher = more potent)
TTCAATTACATTGCTTTGCAGT	-0.243
TTAAGGAAGAGAATCAACCTAT	-0.138
TTGTGCTACTAATTCACTCTGC	0.635
TTGTCTCTAACATGCATCCGAT	-1.12
TACTAATTCACTCTGCTCCTTC	0.364
TTTTCTACTTCTTTCTTCCAGG	-0.404
TTGAATTGCAGAACATATCCAG	0.63
TTGATTATTTTTGTACTCGATG	-0.943
TATCTTTCAGTTCTTCTCGTGT	-0.0145
TAGACCAACAGTATCTGCTCGC	0.515
TTGTTGTGTAGAAACATGCCAG	-0.232

What follows are sequences tested against DNAJC19 in the same assay as above. Settings: shRNA.

Sequence	sensor-assay potency score (higher = more potent)
TTCAGTTTTGCTAACAGGGTTT	-0.256
TTCACTTTTAAATACAAGGTTC	-0.645
TTTTTTAAAATTGTAGCTCTGA	0.364
TAAACAAGAAAATTATACCAAG	-1.18
TTTAAAAGCATAATTCGTCGAT	0.123
TTCGTCGATGAGCATCTCTTAT	-1.36
TTAAAAGCATAATTCGTCGATG	-0.449
TAAAATTGTAGCTCTGAGGCAT	0.463
TTGATATTGAGAACATTTCAGT	-0.702
ATGAACAATATTTCTATTCAGA	-0.967
TAAATCTTTAGCTTCATTGATT	-0.54
TTTATTAGTGTATAAATTCTAA	-0.615

The sequences below were run against DNAJC4 in the same assay as above. Settings: shRNA.

Sequence	sensor-assay potency score (higher = more potent)
TAGCCGTTGTCGCTCCTGCTGA	-1.23
TTTGGGGGACTACCTGAGCGGA	-1.85
TTGTCATGGACTGTGGTTCGTG	-0.505
TTGGGGGACTACCTGAGCGGAG	-1.16
TCGCTCAGCTCCACAAAGCGGC	-1.13
TTGTCGCTCCTGCTGAAGGATG	-1.56
TTGTTTGTGTTGCTGCTGCCTC	-0.896
TTAACTTCCTCAGTGCTGGCAC	0.72
TTTGGTGGGCAGACTTGTCATG	-0.548
TAGAAGGCTGTGATGATCCGAT	0.303
TGCATCTGCTTCACCTTCCTGA	-0.639
TTCATCCATGAAGTTAAGGTGC	-0.818

The sequences below were run against DNAJC8 in the same assay as above. Settings: shRNA.

Sequence	sensor-assay potency score (higher = more potent)
TTTCTAACCATCACAATTCAGT	-0.77
TTTTTCGAAGTTAGAACCGAGT	-0.8
TTGGCTTGGAAGTTTCGCCAGC	-0.414
TGTAACTTCAGGATCTATCTGA	0.809
TTTCACAGTGTGTTCCACGTAT	0.15
